A selection: hits, their analogues and other compounds. The true share with any hit is near 1.3%.
NPR1 activator: GC-A (human) enzyme activation. HEK293 GC-A cells, cGMP TR-FRET, EC30 ANP; 0% at EC30 ANP, 100% saturating ANP. activation, % at 10 µM. actives 0.14% (n = 370,000); in the data active means activation above about 40%
HIF act: HIF pathway transcriptional activation; U2OS HRE-luciferase reporter, luminescence; normalized: DMSO 0%, desferrioxamine 100%; activation, % at 7.5 µM (by protocol); actives 0.32% (n = 300,000);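 active means mean activation of at least 10% of the iron chelator positive control signal, with at least half of replicates also reaching 10%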
NPR2 activator: GC-B (human) receptor activation | actives 0.11% (n = 370,000) | HEK293-GC-B cells, CNP EC30, cGMP TR-FRET; 0% at EC30 CNP, 100% saturating CNP | P20594 | activation, % at 10 µM | AID 1920062;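 active means activation at 10 µM reaching about 35% in either raw or pattern-adjusted values, limit read from the data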
Target sequence (P20594 whole entry, looked up): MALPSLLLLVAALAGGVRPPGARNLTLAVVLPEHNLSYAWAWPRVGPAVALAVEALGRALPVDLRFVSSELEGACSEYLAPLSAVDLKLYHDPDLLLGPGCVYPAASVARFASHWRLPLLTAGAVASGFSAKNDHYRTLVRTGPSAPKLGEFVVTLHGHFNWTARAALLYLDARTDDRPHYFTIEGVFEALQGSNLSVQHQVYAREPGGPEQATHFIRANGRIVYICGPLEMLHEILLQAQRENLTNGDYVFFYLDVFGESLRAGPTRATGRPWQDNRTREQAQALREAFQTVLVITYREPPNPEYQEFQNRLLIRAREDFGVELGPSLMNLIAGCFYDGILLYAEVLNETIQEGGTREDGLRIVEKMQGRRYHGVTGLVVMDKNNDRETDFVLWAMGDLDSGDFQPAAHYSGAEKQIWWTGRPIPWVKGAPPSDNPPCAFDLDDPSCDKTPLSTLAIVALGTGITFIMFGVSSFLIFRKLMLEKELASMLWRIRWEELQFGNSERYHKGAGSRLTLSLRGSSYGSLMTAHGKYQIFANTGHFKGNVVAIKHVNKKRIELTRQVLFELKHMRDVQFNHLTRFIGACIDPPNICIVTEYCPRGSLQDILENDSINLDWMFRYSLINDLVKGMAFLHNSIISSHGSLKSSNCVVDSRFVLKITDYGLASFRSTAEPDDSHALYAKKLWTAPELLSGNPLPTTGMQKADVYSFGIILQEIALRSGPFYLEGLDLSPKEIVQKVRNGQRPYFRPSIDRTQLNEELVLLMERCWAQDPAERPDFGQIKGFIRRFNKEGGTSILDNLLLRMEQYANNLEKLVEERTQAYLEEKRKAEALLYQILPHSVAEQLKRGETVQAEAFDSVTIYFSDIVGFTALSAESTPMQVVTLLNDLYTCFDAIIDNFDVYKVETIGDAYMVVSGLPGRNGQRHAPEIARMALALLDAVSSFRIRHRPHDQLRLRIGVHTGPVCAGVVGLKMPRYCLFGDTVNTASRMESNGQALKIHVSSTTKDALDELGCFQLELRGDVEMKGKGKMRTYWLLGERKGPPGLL
KLK7 zymogen act: activates the human kallikrein-7 zymogen | P49862 | purified proKLK7, EDANS-DABCYL substrate fluorescence; 100% is mature enzyme control, 0% vehicle | activation, % at 7 µM | actives 0.9% (n = 370,000) | AID 652039;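 active means activation above the mean of all tested compounds plus 3 SD, computed per campaign excluding outliers beyond control limits, cut at about 13% in these data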
KLK7 act conf: proKLK7 activation, confirmation; shares compounds with KLK7 zymogen act; purified proKLK7, EDANS-DABCYL substrate fluorescence; scaled: vehicle 0, mature enzyme 100; activation, % at 7 µM; actives 68% (n = 3,200); AID 686949;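 active means activation, as change over the incubation, above the mean of all tested compounds plus 3 SD, cut at about 13% in these data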
EDANS interfere: counter-screen for kallikrein-7 activators: EDANS-DABCYL optical interference. shares compounds with KLK7 zymogen act. EDANS-DABCYL substrate fluorescence interference, no enzyme, 4 h; solvent 0%, active enzyme control 100%. activation, % at 7 µM. actives 80% (n = 3,200). AID 686952;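 active means activation above the all-compound mean plus 3 SD, ignoring values outside control-based bounds, cut at about 4.8% in these data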;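 further: value is the 4 h activation minus the activation read at time zero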
K7 EDANS ctr: counter-screen for kallikrein-7 activators: EDANS-DABCYL interference, dose response | shares compounds with KLK7 zymogen act | EC50, µM | actives 20% (n = 250) | EDANS-DABCYL peptide fluorescence interference, no enzyme;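 active means compounds that raise the fluorescence signal in this interference counterscreen, with EC50 at or below 10 µM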;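 further: intact quenched peptide substrate alone read at 355 nm excitation and 520 nm emission; signal is fluorescence gain from T0 to T4 after four hours at room temperature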
Numbers without * were called inactive.

Screening CC(C)CN1C(=O)c2ccc(NC(=O)c3cccs3)cc2C1=O returned NPR1 activator 9.6, HIF act 2.4, NPR2 activator 17.5, KLK7 zymogen act 12.9*, KLK7 act conf -15.5 and EDANS interfere -13.5.
Screening N#Cc1ccc(CC(=O)c2ccccc2)[nH]c1=O returned NPR1 activator -1.9, NPR2 activator -1.5, KLK7 zymogen act 15.6*, KLK7 act conf 99.8* and EDANS interfere 97.8*.
For CCCCNC(=O)C1C(c2ccc(C(F)(F)F)cc2)=Nc2ccccc2N1C(=O)c1ccc2nc(C)[nH]c2c1 (stereo not given) the results were NPR1 activator 4.7, NPR2 activator 3.3, KLK7 zymogen act 92.2*, KLK7 act conf -142.3 and EDANS interfere -107.6.
Screening COc1ccc(C2C(C(=O)N3CCCCC3C)CC(=O)N2c2ccc(OC)cc2)cc1 (stereo not given) returned NPR1 activator -11.4, NPR2 activator -20.4 and KLK7 zymogen act -0.1.
Screening O=C(NCc1cccs1)C1CCN(S(=O)(=O)c2cccc3ccccc23)CC1 returned NPR1 activator -20.3, NPR2 activator -1.3 and KLK7 zymogen act -0.1.
CCOc1ccccc1C(=O)N1CCC(Oc2cccnc2)CC1 was read as NPR1 activator 1.9, NPR2 activator -7.2 and KLK7 zymogen act -0.1.
CC(=O)Nc1ccc2nc(-c3cccs3)[nH]c2c1 was read as NPR1 activator 6.6, HIF act 1.6, NPR2 activator 2.1, KLK7 zymogen act 16.1*, KLK7 act conf 35.9*, EDANS interfere 27.6* and K7 EDANS ctr 8.23*.
Screening O=c1ccc2c(-c3ccccc3)c3ccc(O)cc3oc-2c1 returned NPR1 activator 0.9, HIF act -0.1, NPR2 activator 3.5, KLK7 zymogen act 24.8*, KLK7 act conf 49.2* and EDANS interfere 51.0*.
`O=C(c1ccc(F)cc1)N(Cc1cccs1)C1CCS(=O)(=O)C1` (stereo not given) gave NPR1 activator -6.6, HIF act 166.6*, NPR2 activator -1.3 and KLK7 zymogen act 0.3.
`COC(=O)[C@]12C[C@H](CC(=O)N3CCC(c4ccccc4)CC3)C(=O)N(Cc3ccc(Cl)cc3Cl)C1=C[C@H](C(C)C)O[C@@H]2C1CC1` gave NPR1 activator -1.8, NPR2 activator 9.1 and KLK7 zymogen act 0.1.
C[C@]12c3[nH]c4cc(-c5ccco5)ccc4c3CCN1C(=O)[C@@H](CC(=O)NCc1cccc(C(F)(F)F)c1)C[C@@H]2C(=O)N1CCOCC1 was read as NPR1 activator -0.9, NPR2 activator 3.8, KLK7 zymogen act 16.1*, KLK7 act conf -1.4 and EDANS interfere -2.2.
Screening NC(=O)c1ccccc1NC(=O)c1ccc2ccccc2c1 returned NPR1 activator 1.8, HIF act 1.5, NPR2 activator -1.7, KLK7 zymogen act 14.9*, KLK7 act conf -3.0 and EDANS interfere -2.7.
For N#Cc1cnn2c(-c3ccc(Cl)cc3Cl)ccnc12 the results were NPR1 activator -3.3, HIF act -0.5, NPR2 activator -4.9, KLK7 zymogen act 19.9*, KLK7 act conf 21.1* and EDANS interfere 21.6*.
Cc1ccnc(NC(=O)CCCc2ccccc2)c1 was read as NPR1 activator 0.7, HIF act 2.1, NPR2 activator -7.7 and KLK7 zymogen act -0.1.
CCOc1ccccc1Oc1c(C)oc2c(CN3CCN(CCO)CC3)c(O)ccc2c1=O was read as NPR1 activator 4.2, HIF act 0.6, NPR2 activator 8.8, KLK7 zymogen act 129.2*, KLK7 act conf 68.2* and EDANS interfere 66.0*.
Screening COC(=O)[C@]12C[C@H](CC(=O)NCC34CC5CC(CC(C5)C3)C4)C(=O)N(Cc3ccccc3)C1=C[C@H](COCc1ccccc1)O[C@@H]2C returned NPR1 activator 1.0, NPR2 activator 0.4 and KLK7 zymogen act 0.0.
For O=C(O)c1ccc(-c2nc(-c3ccccc3)c(-c3cccs3)[nH]2)cc1 the results were NPR1 activator 1.1, HIF act -0.3, NPR2 activator -4.6 and KLK7 zymogen act 9.6.
Screening O=C(COc1ccc2cc(-c3ccccc3)c(=O)oc2c1)NCC1CCC(C(=O)O)CC1 (stereo not given) returned NPR1 activator -1.5, HIF act -0.1, NPR2 activator -7.2, KLK7 zymogen act 21.2*, KLK7 act conf 59.6* and EDANS interfere 72.3*.
Screening COC(=O)CNC(=O)COC(=O)c1cc(Cl)cc(Cl)c1N returned NPR1 activator -3.8, HIF act -0.3, NPR2 activator -5.6, KLK7 zymogen act 14.6*, KLK7 act conf 52.7*, EDANS interfere 40.3* and K7 EDANS ctr >69.5.
For CC(=O)N1CCc2cc([N+](=O)[O-])ccc21 the results were NPR1 activator 4.3, NPR2 activator -2.7 and KLK7 zymogen act 0.0.
For COc1ccc(S[C@]2(C(=O)N3CCN(c4ncccn4)CC3)CC(=O)N(c3ccsc3)[C@@H]2c2ccc(OC)cc2)cc1 the results were NPR1 activator 2.7, NPR2 activator -1.5 and KLK7 zymogen act -0.3.
For COC(=O)C12C=C3CC(c4ccc(OC)cc4)=C3C(=O)N1Cc1[nH]c3ccccc3c1C2 (stereo not given) the results were NPR1 activator 0.7, NPR2 activator 5.9 and KLK7 zymogen act -0.1.
Cc1c(Cl)c(=O)oc2cc(OC(C)C)ccc12 was read as NPR1 activator 3.8, HIF act 0.0, NPR2 activator -4.6, KLK7 zymogen act 14.7*, KLK7 act conf 0.9 and EDANS interfere 2.9.
Cc1ccc2[nH]c(=O)c3cc(C(=O)NCCN4CCN(C)CC4)sc3c2c1 was read as NPR1 activator 12.2, HIF act 0.1, NPR2 activator -2.2, KLK7 zymogen act 16.5*, KLK7 act conf -18.5 and EDANS interfere -21.5.
O=C(OCC#CCSc1nnc(-c2cccc3ccccc23)o1)c1ccc(F)c(F)c1 was read as NPR1 activator -4.7 and NPR2 activator -2.5.
For CS(=O)(=O)N1CCN(C(=O)c2cc(-c3cccs3)nc3ccccc23)CC1 the results were NPR1 activator -0.5, HIF act 0.5, NPR2 activator 7.5, KLK7 zymogen act 12.7*, KLK7 act conf 16.0* and EDANS interfere 23.1*.
For Cn1ccc2c(-c3ccc(C(=O)O)cc3)cc3c(c21)C1CCC3O1 (stereo not given) the results were NPR1 activator 3.0, NPR2 activator -1.6, KLK7 zymogen act 79.2*, KLK7 act conf 66.1* and EDANS interfere 69.6*.
`CN1CCN(Cc2c(O)ccc3c(=O)c(Oc4ccccc4Cl)c(C(F)(F)F)oc23)CC1` gave NPR1 activator 4.5, HIF act 0.0, NPR2 activator 7.8 and KLK7 zymogen act 4.0.
